These results are taken from PubChem BioAssay AID504357 (The Scripps Research Institute Molecular Screening Center, 2011).

Structures are written as SMILES. “And” between values parts separate entries of the source, which are not always exact repeats. Identical values can stand only once. Among all 340,000 compounds or so, about 700 (0.21%) were called active. The list comes from a sample in which actives are over-represented; it also holds similar structures and randomly drawn compounds. Unmarked numbers belong to inactive results. Rule as the data show it: active = inhibition above about 22% (passing the limit was not always enough); inactive = the rest.

Mu-type opioid receptor (Homo sapiens) + Delta-type opioid receptor (Homo sapiens), sequence (P35372 whole entry, looked up): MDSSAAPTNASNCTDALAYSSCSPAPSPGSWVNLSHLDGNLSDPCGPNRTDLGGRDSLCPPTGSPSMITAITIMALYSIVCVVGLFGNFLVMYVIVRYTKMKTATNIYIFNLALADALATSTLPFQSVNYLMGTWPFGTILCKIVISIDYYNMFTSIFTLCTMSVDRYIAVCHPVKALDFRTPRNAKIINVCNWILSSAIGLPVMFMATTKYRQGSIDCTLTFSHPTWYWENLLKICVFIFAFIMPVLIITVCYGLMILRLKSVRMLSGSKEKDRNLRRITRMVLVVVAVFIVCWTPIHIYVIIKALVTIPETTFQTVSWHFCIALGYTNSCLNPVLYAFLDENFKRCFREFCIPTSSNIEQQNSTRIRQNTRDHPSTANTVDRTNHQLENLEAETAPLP
Mu-type opioid receptor (Homo sapiens) + Delta-type opioid receptor (Homo sapiens), sequence (P41143 whole entry, looked up): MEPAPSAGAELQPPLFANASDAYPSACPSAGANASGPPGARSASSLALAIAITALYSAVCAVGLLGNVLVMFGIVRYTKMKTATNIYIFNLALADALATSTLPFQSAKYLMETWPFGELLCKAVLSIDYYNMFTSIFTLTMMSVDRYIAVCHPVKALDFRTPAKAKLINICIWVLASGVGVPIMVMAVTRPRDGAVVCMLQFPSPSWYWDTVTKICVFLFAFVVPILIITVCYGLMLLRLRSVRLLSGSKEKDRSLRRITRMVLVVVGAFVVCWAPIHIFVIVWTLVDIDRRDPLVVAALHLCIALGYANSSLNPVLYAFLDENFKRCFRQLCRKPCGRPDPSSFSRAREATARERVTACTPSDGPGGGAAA

The assay addresses Mu-type opioid receptor (Homo sapiens) + Delta-type opioid receptor (Homo sapiens) (UniProt P35372+P41143). Kind of assay: OPRM1-OPRD1 heterodimer inverse agonism – cell-based, luminescence, primary screen (AID 504357).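 Also: 0% = cells with DMSO and 100% = wells without cells with DMSO.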 To be noted: cell-based MOR-DOR heterodimer luminescence, at 9.3 µM, hits give high values.
In general, inhibition refers to the drop in the measured response relative to a control, in per cent. In the case of `CCCNC(=O)N1CCN(C(=O)NCCC)CC1`, the inhibition is -0.22%.

As to `CCOc1cc(NS(=O)(=O)c2ccc(OC)cc2)c(OCC)cc1NC(C)=O`, the inhibition is -4.39%.

`Cc1ccc2nc(SCc3nnc(-c4ccccc4[N+](=O)[O-])o3)c(C#N)cc2c1`: the inhibition is 13%.

With `C=CCn1c(N)c(C(=O)OCC(C)C)c2nc3ccccc3nc21`, the inhibition is 55.7% (active).

With `Nc1ccc2c(c1)C(O)c1ccc(Cl)cc1-2` (stereo not drawn), the inhibition is -2.52%.

Regarding `O=C1CCC(=O)N(O)CCCCCNC(=O)CCC(=O)N(O)CCCCCNC(=O)CCC(=O)N(O)CCCCCN1`, the inhibition was 8.42%.

With `CC1(C)NC(=O)N(CCOc2cccc(Oc3ccccc3)c2)C1=O`, the inhibition is 10.6%.

For the compound `Cc1ccccc1OCC(=O)NNC(=O)c1ccc(-n2cncn2)c([N+](=O)[O-])c1`, the inhibition is 8.19%.

`CCc1c(C)sc(NC(=O)OC)c1C(=O)N1CCOCC1`: the inhibition was 5.54%.

As for `Cc1ccc(NC(=S)Nc2ccc(F)cc2)cc1`, the inhibition is 9.82%.

Turning to `COC(=O)[C@H]1Cc2cnoc2C[C@]1(C)C(=O)O`, the inhibition is 8.29%.

`Cc1ccc2c(c1)C(O)(CC(=O)c1cccc(-n3cccc3)c1)C(=O)N2` (stereo not drawn): the inhibition is 17.9%.

For `Cc1cccc(-n2c(Cc3cc(=O)[nH]c(=O)[nH]3)nnc2SCC(=O)Nc2cccc(C(F)(F)F)c2)c1`, the inhibition is -3.78%.

As to `Cn1c(=S)sc2ccc3ccccc3c21`, the inhibition is -28.3%.

On to `CCCS(=O)(=O)C(=C1Nc2ccccc2N1)S(=O)(=O)CCC`, for which the inhibition is 3.81%.

`N#Cc1cccc(NC(=O)CCC2CCCC2)c1`: the inhibition was -3.46%.

For `CCc1cccc(C)c1NS(=O)(=O)c1cc(Br)cnc1N`, the inhibition is -50.1%.

Take `O=C(c1ccco1)N1CCN(C(=O)C2CC(c3ccc(Cl)c(Cl)c3)=NO2)CC1` (stereo not drawn): the inhibition was 9.92%.

On to `Cc1ccc(NC(=O)CN2CCCCC2)c2c1CC(C)(C)O2`, for which the inhibition was -2.22%.

Regarding `CN(O)C(=S)c1ccccc1`, the inhibition was 41.1% (active).

As to `Cc1ccc(NNC(=O)c2cccs2)cc1Cl`, the inhibition is 53.4% (active).

`Cc1ccc(NC2(C#N)C(=O)Nc3ccccc32)cc1` (stereo not drawn): the inhibition is 63.2% (active).

As for `O=C1C(Cl)=C(N2CCOCC2)C(=O)N1c1ccccc1`, the inhibition was 7.3%.

Consider `COc1cc(C(=O)OCC(=O)N(CC(C)C)C2CCS(=O)(=O)C2)ccc1OCC(C)C` (stereo not drawn), for which the inhibition is 12.3%.

Turning to `O=C(Nc1cccc(Br)c1)C1CC(=O)N(C2CCCC2)C1` (stereo not drawn), the inhibition was -5.3%.

Turning to `COc1ccc(-c2ccc(CNCCCN3CCOCC3)o2)cc1Cl`, the inhibition is -3.74%.

Consider `CN(C)/C=C1\C=C(c2ccccc2)OC1=O`, for which the inhibition is 5.39%.

Turning to `CC1CN(S(=O)(=O)c2ccc(C(=O)NN3CCN(C)CC3)cc2)CC(C)O1` (stereo not drawn), the inhibition is -5.71%.

Take `CCOC(=O)CN1C(=O)C(=O)c2cc(C)ccc21`: the inhibition was 40.6% (active).

As to `Cc1cccc(NC(=O)Cc2ccc(Br)cc2)n1`, the inhibition was 2.04%.

Regarding `Cc1ccc(CN(CC(=O)NCC2CCCO2)S(=O)(=O)c2ccc(C)cc2)cc1` (stereo not drawn), the inhibition was 10.1%.

`COc1cc(C2C(N3C(=O)c4ccccc4C3=O)C(=O)N2c2ccc(C)c(C)c2)cc(OC)c1OC` (stereo not drawn): the inhibition is 8.56%.

On to `CCOCCCNC(=O)C(NC(=O)Cc1c[nH]c2ccccc12)c1ccc(OC)cc1` (stereo not drawn), for which the inhibition is 12.1%.

As to `Cc1cccc(C)c1NC(=O)C(Cl)C(=O)c1ccccc1` (stereo not drawn), the inhibition is 34.4% (active).

Take `CC1CCCC(N2CCN(C(=O)c3ccc(F)cc3)CC2)C1` (stereo not drawn): the inhibition was 1.43%.

As to `CCc1noc(C)c1C(=O)N1CCN(S(=O)(=O)c2cccc(C(F)(F)F)c2)CC1`, the inhibition was 9.18%.

`Cc1ccc2c(c1)-c1c(ssc1=S)C(C)(C)N2C(=O)CN1C(=O)c2ccccc2C1=O`: the inhibition is 11.6%.

Turning to `Cc1cccc2c1N(CC(=O)OC(C)C)C(=O)C2=O`, the inhibition is 67.2% (active).

With `O=C1C[C@@H]2c3c(cccc3CN1Cc1ccccc1)C[C@@H](O)[C@H]2O`, the inhibition was 1.13%.

For `COc1cc(NS(=O)(=O)c2ccc3ccccc3c2)c2ncccc2c1`, the inhibition was 38.6% (active).

Consider `O=C(CCc1[nH]c2ccccc2c1Sc1ccccc1)N(CCO)CCO`, for which the inhibition is 8.56%.

Turning to `O=C1C(=O)N(c2ccccc2)c2ccccc21`, the inhibition is 47.8% (active).

In the case of `C=CCN1C(=O)C(O)(CC(=O)c2ccc(Cl)cc2)c2ccccc21` (stereo not drawn), the inhibition is 12%.

In the case of `CN1CC(=O)N=C1N`, the inhibition is 16.7% and 15.6%.

As to `O=C(O)c1ccc(S(=O)(=O)N2CCOCC2)o1`, the inhibition was -0.55%.

As for `Cc1ccsc1C(=O)NCCc1ccco1`, the inhibition was 7.66%.

On to `CCN1CC=C2C(C#N)=C(N)C(C#N)(C#N)[C@H](c3ccoc3)[C@H]2C1`, for which the inhibition was -33.3%.

As for `O=C(NCCSc1ncc(-c2ccccc2)[nH]1)c1ccco1`, the inhibition was 13.1%.

In the case of `CC1CC2=C(CC1/C=N/NC(N)=S)C(C)(C)CCC2` (stereo not drawn), the inhibition was -16.2%.

For `Cc1nc2c(-c3ccc(F)cc3)c(C)nn2c(C)c1CCC(=O)N1CCN(c2ccccn2)CC1`, the inhibition was 8.06%.

With `Cn1nc([N+](=O)[O-])nc1Sc1ccc(C(C)(C)C)cc1`, the inhibition was -22.7%.

On to `Cc1ccc(S(=O)(=O)N2CCOCC2)cc1C(=O)NC(=S)N(Cc1ccccc1)C(C)C`, for which the inhibition is 20%.

In the case of `Cc1c(C(=O)N(Cc2ccccc2)Cc2cccnc2)cnn1-c1ccc(F)cc1`, the inhibition was 15.9%.

On to `Oc1[nH]c2ccccc2c1N=Nc1c(F)c(F)c(F)c(F)c1F`, for which the inhibition is 13.1%.

Regarding `O=C1C(Cc2ccc(O)cc2)NC(=S)N1Cc1ccccc1` (stereo not drawn), the inhibition was 17.3%.

Regarding `COc1ccc(NC(=O)c2cccc3c2C(=O)N(CC2CCCO2)C3)cc1OC` (stereo not drawn), the inhibition is 16.3%.

In the case of `O=C(CCl)NNc1cccc(Cl)n1`, the inhibition is 75% (active).

As to `CCOC(=O)c1c(-n2cnnn2)sc(C)c1C`, the inhibition is 18.6%.

In the case of `COc1cc(C(C)=O)ccc1OC(=O)CN1C(=O)c2ccccc2C1=O`, the inhibition was 17.3%.

On to `CC(C)c1ccc(S(=O)(=O)N2CCN(C(=O)c3ccc(N4CCCC4)c([N+](=O)[O-])c3)CC2)cc1`, for which the inhibition is 19.3%.

`CCOc1ccc(S(=O)(=O)NCCC(=O)N2CCCCCCC2)cc1`: the inhibition is -1.55%.

As to `COc1ccc(CC(=O)OC(C)C(=O)Nc2ccc(S(N)(=O)=O)cc2)cc1` (stereo not drawn), the inhibition was 6.12%.

For `Cc1ccc(-n2nc(-c3ccco3)cc2C(=O)NCc2cccnc2)cc1`, the inhibition was 10.7%.

In the case of `Cc1ccc(S(=O)(=O)Oc2ccc(/C=N/NC(=O)c3c(Cl)cnn3C)cc2)cc1`, the inhibition was 6.6%.

In the case of `COc1ccc(NC(=O)CSc2nnc(Cc3ccccc3)c(=O)n2N)cc1`, the inhibition is 4.15%.

As to `O=C(CC(=O)c1cccnc1)c1ccccc1`, the inhibition was 13.2%.

Consider `C=CCn1c(C(C)NC(=O)CC)nc2ccccc21` (stereo not drawn), for which the inhibition was 18%.

Consider `CC(C)(C)c1nnc(NC(=O)C2c3ccccc3Oc3ccccc32)s1`, for which the inhibition was -37%.

Regarding `CC(CC(=O)N1CCN(c2ccccc2)CC1)S(=O)(=O)c1ccc2c(c1)NC(=O)CS2` (stereo not drawn), the inhibition was 4.28%.

For the compound `CCOc1ccc(NC(=O)CN(C)CC(=O)NC(C)c2ccccc2)cc1OCC` (stereo not drawn), the inhibition was 1.67%.

For `CSCCC(NC(=O)COc1ccccc1)C(=O)OCC(=O)c1cc2ccccc2o1` (stereo not drawn), the inhibition was 68.4% (active).

As to `COC(=O)C1(CCSC)NC(c2ccc(OC)cc2OC)C2C(=O)N(c3cccc(C(C)=O)c3)C(=O)C21` (stereo not drawn), the inhibition is 15.3%.

Consider `CN(C)CCn1c2c(c(SCC(=O)NCc3ccccc3)nc1=O)CCC2`, for which the inhibition was -0.58%.
